MEP2-GFP yeast: alters MEP2-GFP fluorescence in TOR pathway yeast screen. AID 2016. GFP response vs DMSO, % at 10 µM. S. cerevisiae MEP2-GFP strain, flow cytometry GFP, 3 h; 100% = DMSO control level. 330,000 tested, 0.51% active;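 active = GFP response versus DMSO above a set limit, roughly screen mean plus 3 SD, cut at about 180% in these data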;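 also: median GFP fluorescence of the barcode-gated MEP2-GFP cells per well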
AGP1 TOR yeast: modulators of TOR pathway AGP1-GFP in S. cerevisiae | S. cerevisiae AGP1-GFP multiplex flow cytometry, 3 h; GFP as percent of DMSO wells | GFP response vs DMSO, % at 10 µM | 320,000 tested, 0.02% active | AID 2066;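 active = GFP response relative to DMSO above a set limit, near screen average plus 3 SD, cut at about 150% in these data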;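 also: median GFP channel fluorescence of the gated AGP1 strain per well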
RPL19A-GFP yeast: modulators of TOR pathway RPL19A-GFP in S. cerevisiae. AID 2025. S. cerevisiae RPL19A-GFP strain, flow cytometry, 3 h; active compounds read low. 330,000 tested, 0.3% active. percent response vs DMSO, % at 10 µM;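 active = percent response vs DMSO below 50%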;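 also: median channel GFP fluorescence of the barcoded RPL19A-GFP strain; ratio of sample median GFP to plate DMSO average so 100% = DMSO; lower means less RPL19A-GFP as with rapamycin TOR inhibition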
CIT2 TOR yeast: yeast TOR pathway CIT2-GFP modulation | S. cerevisiae CIT2-GFP strain, flow cytometry, 3 h; 100 means same as DMSO wells | 320,000 tested, 0.065% active | GFP response vs DMSO, % at 10 µM | AID 2029;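 active = GFP response relative to DMSO above a set limit, near the screen mean plus 3 SD, cut at about 150% in these data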;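 also: ratio of well median GFP fluorescence to mean of DMSO wells on the plate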
LAP4-GFP MLPCN: modulators of TOR pathway LAP4-GFP in S. cerevisiae; S. cerevisiae LAP4-GFP multiplex, flow cytometry GFP, 3 h; median GFP as percent of DMSO wells; GFP response vs DMSO, % at 10 µM; 320,000 tested, 0.34% active; AID 2023;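 active = GFP response vs DMSO above a set limit, about the screen mean plus 3 SD, cut at about 150% in these data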
LAP4 cherry2: second confirmation of modulators of TOR reporter LAP4-GFP in yeast | shares compounds with LAP4-GFP MLPCN | S. cerevisiae LAP4-GFP strain, flow cytometry GFP, 3 h | GFP response vs DMSO, % at 10 µM | 590 tested, 20% active | AID 2621;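 active = GFP signal as percent of the solvent control above about 150%, meaning raised reporter expression, limit read from the data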;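 also: ratio of well median GFP fluorescence to plate DMSO mean so 100% = DMSO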
MEP2 cherry2: yeast MEP2-GFP modulation, second cherry pick. shares compounds with LAP4-GFP MLPCN. S. cerevisiae MEP2-GFP strain, flow cytometry GFP, 3 h. GFP response vs DMSO, % at 10 µM. 590 tested, 10% active;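 active = GFP signal above 150% of the solvent control wells, that is a rise of more than half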;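 also: median channel GFP fluorescence of all gated yeast cells per well; ratio of median GFP to plate DMSO average so 100% = DMSO level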
RPL19A-GFP pick2: yeast RPL19A-GFP TOR reporter modulation, second cherry pick; 590 tested, 3% active; shares compounds with LAP4-GFP MLPCN; S. cerevisiae RPL19A-GFP strain, flow cytometry GFP, 3 h; active compounds read low; 100% means same as DMSO wells; GFP response vs DMSO, % at 10 µM;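 active = under 65% GFP response relative to DMSO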;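 also: median GFP channel fluorescence per well over the all cells gate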
CIT2 GFP CP2: reconfirmed modulator of CIT2-GFP TOR reporter in yeast; shares compounds with LAP4-GFP MLPCN; S. cerevisiae CIT2-GFP strain, flow cytometry GFP, 3 h; DMSO control wells read 100%; GFP response vs DMSO, % at 10 µM; 590 tested, 8% active;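 active = GFP response vs DMSO above about 150%, limit read from the data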;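 also: median green fluorescence per well over all gated yeast cells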
AGP1 GFP CP2: yeast AGP1-GFP TOR reporter modulation, second cherry pick. shares compounds with LAP4-GFP MLPCN. S. cerevisiae AGP1-GFP strain, flow cytometry GFP, 3 h. percent response vs DMSO, % at 10 µM. 590 tested, under 10 active;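 active = over 150 percent of DMSO response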;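 also: median GFP channel fluorescence over all cells without mother daughter split; sample median GFP divided by mean DMSO control so 100% equals DMSO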
s288c autofluor: counter-screen for compound autofluorescence in yeast s288c cells. shares compounds with LAP4-GFP MLPCN. S. cerevisiae s288c, 520 nm autofluorescence, flow cytometry, 3 h; active compounds read high; zero means same as solvent-only cells. fluorescence change (kMESF span) at 33 µM. 610 tested, under 10 active. AID 2757;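 active = fluorescence span over the dose series, or activity score, above about 33, limit read from the data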
s288c autofl DR: TOR screen hit shows autofluorescence in yeast s288c | S. cerevisiae s288c parental, compound autofluorescence, flow cytometry, 3 h | fluorescence change (span) at 33 µM | 110 tested, under 10 active | shares compounds with LAP4-GFP MLPCN;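 active = fluorescence change span, or the activity score built from it, above 25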
TORC1 bypass: stops wildtype yeast growth while TORC1 bypass cells still grow. shares compounds with LAP4-GFP MLPCN. AID 504456. 120 tested, under 10 active. S. cerevisiae BY4741 spot growth rating, 48-72 h; active compounds read low. growth rating (0-3) at 30 µM;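 active = growth rating at most 1 for wild type yeast while the TORC1 bypass strain still grows fully, rated 3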
Numbers without * were called inactive; . = no result shown. Most compounds without a hit are left out; they make up all but 0.92% or so of the library.

SMILES | MEP2-GFP yeast | AGP1 TOR yeast | RPL19A-GFP yeast | CIT2 TOR yeast | LAP4-GFP MLPCN | LAP4 cherry2 | MEP2 cherry2 | RPL19A-GFP pick2 | CIT2 GFP CP2 | AGP1 GFP CP2 | s288c autofluor | others
O=C(/C=C/c1cccc([N+](=O)[O-])c1)c1ccc([N+](=O)[O-])o1 | 83 | 68 | 71 | 75 | 243* | 182* | 138 | 94 | 126 | 87 | 1.4
CC(C)CCC(O)(c1ccccc1)C(CN1CCOCC1)c1ccccc1 (stereo unspecified) | 121 | 109 | 99 | 106 | 101 | . | . | . | . | . | .
N/C(=N\OC(=O)c1ccccc1Cl)c1ccccc1 | 97 | 81 | 95 | 97 | 100 | . | . | . | . | . | .
Cc1ccc(NC(=O)CC2Oc3ccc(C)cc3NC2=O)c(C)c1 (stereo unspecified) | 102 | 99 | 103 | 100 | 96 | . | . | . | . | . | .
CCOC(=O)Cn1c(CN2CCOCC2)nc2c1c(=O)[nH]c(=O)n2C | 97 | 98 | 93 | 112 | 96 | . | . | . | . | . | .
O=C1c2cccc3c([N+](=O)[O-])ccc(c23)C(=O)N1O | 350* | 116 | 148 | 274* | 228* | . | . | . | . | . | 20
O=C(c1cc2c(s1)CCCC2)N1CCN(CCO)CC1 | 91 | 94 | 96 | 96 | 93 | . | . | . | . | . | .
Cc1ccc(CCNC(=O)CN(c2cc(C)cc(C)c2)S(=O)(=O)c2c(C)noc2C)cc1 | 101 | 95 | 100 | 98 | 90 | . | . | . | . | . | .
CC(C)(C)n1nc(-c2ccc(Cl)cc2)c2c(N)ncnc21 | 106 | 83 | 43* | 43 | 182* | . | . | . | . | . | -1 | s288c autofl DR=0.32;TORC1 bypass=3
O=C(Oc1ccnc2cc(Cl)ccc12)N1CCCCCC1 | 422* | 185* | 88 | 79 | 135 | . | . | . | . | . | 0.2 | s288c autofl DR=0.26;TORC1 bypass=3
Cc1ccc2nc(NC(=O)COC(=O)c3cccnc3)sc2c1 | 88 | 87 | 91 | 82 | 96 | . | . | . | . | . | .
O=C(c1ccc(Cl)cc1)N1CCC(O)(CSc2ccccc2)CC1 | 160 | 26 | 63 | 101 | 93 | 105 | 107 | 99 | 103 | 96 | .
Clc1cc(Cl)cc(Nc2cc(NC3CCCCC3)nc(NCc3ccccc3)n2)c1 | . | . | . | . | . | . | . | . | . | . | . | s288c autofl DR=0.37;TORC1 bypass=3
C/C(=N\NC(=O)c1cccc(Br)c1)c1ccccn1 | 113 | 87 | 111 | 96 | 169* | . | . | . | . | . | 0.91 | s288c autofl DR=0.16;TORC1 bypass=3
COc1ccc(CC2=CC(=O)c3ccccc3C2=O)cc1 | 96 | 101 | 102 | 101 | 90 | . | . | . | . | . | .
Oc1c(Br)cc(Br)cc1C=Nc1ccc2[nH]ncc2c1 | 92 | 80 | 70 | 80 | 184* | . | . | . | . | . | 1
O=C(O)c1cccc(S(=O)(=O)Nc2ccc(S(=O)(=O)N3CCOCC3)cc2)c1 | 129 | 85 | 58 | 92 | 90 | 102 | 110 | 98 | 106 | 98 | 0
O=C(NC1CCCCCC1)c1ccc(N2CCCC2=O)cc1 | 103 | 104 | 102 | 104 | 105 | . | . | . | . | . | .
CCCN(CC(=O)Nc1ccccc1OC)C(=O)CC1CCCC1 | 91 | 93 | 91 | 92 | 102 | . | . | . | . | . | .
N/C(Cc1ccc(Cl)cc1Cl)=N\OC(=O)c1cccs1 | 111 | 47 | 77 | 130 | 217* | 197* | 159* | 84 | 186* | 75 | 1.4
CC(C)(C)NC(=O)[C@@H]1C[C@@H]2CCCC[C@@H]2CN1C[C@@H](O)[C@H](Cc1ccccc1)NC(=O)[C@H](CC(N)=O)NC(=O)c1ccc2ccccc2n1 | 96 | 82 | 100 | 79 | 96 | 107 | 114 | 96 | 113 | 101 | .
COc1ccccc1Nc1nc(NCCO)nc(N)c1[N+](=O)[O-] | 91 | 100 | 96 | 98 | 108 | . | . | . | . | . | .
CC1=NN(c2nc3ccccc3[nH]2)C(=O)C1Cc1ccccc1 (stereo unspecified) | 97 | 57 | 58 | 69 | 87 | 123 | 141 | 76 | 85 | 75 | .
CC(C)NC(=O)c1onc(CSc2ccc(Cl)cc2)c1C(=O)NC(C)C | 89 | 83 | 94 | 88 | 127 | . | . | . | . | . | .
COc1cccc2c1C(=O)c1c(O)c3c(c(O)c1C2=O)C[C@@](O)(C(=O)CO)C[C@@H]3O[C@H]1C[C@H](N)[C@@H](O)[C@H](C)O1 | 105 | 95 | 106 | 95 | 95 | . | . | . | . | . | .
SMILES | MEP2-GFP yeast | AGP1 TOR yeast | RPL19A-GFP yeast | CIT2 TOR yeast | LAP4-GFP MLPCN | LAP4 cherry2 | MEP2 cherry2 | RPL19A-GFP pick2 | CIT2 GFP CP2 | AGP1 GFP CP2 | s288c autofluor | others
COc1ccc(OC)c2sc(N3CCN(C(=O)c4ccc([N+](=O)[O-])s4)CC3)nc12 | 106 | 86 | 95 | 88 | 160* | 136 | 143 | 97 | 147 | 99 | .
CCOc1cc2c(C#N)c(N(CC)CC)nc(N)c2c(N)n1 | 89 | 70 | 95 | 67 | 153* | 101 | 100 | 99 | 100 | 97 | .
O=C(COC(=O)Cc1c[nH]c2ccccc12)Nc1cc(S(=O)(=O)N2CCOCC2)ccc1Cl | 101 | 103 | 102 | 113 | 97 | . | . | . | . | . | .
O=Cc1cn(-c2ccccc2)nc1-c1ccccc1 | 99 | 94 | 100 | 91 | 105 | . | . | . | . | . | .
Cc1ccc(NC(=O)c2ccc(Cl)c(N3C(=O)C=CC3=O)c2)cc1 | 95 | 61 | 50* | 69 | 129 | . | . | . | . | . | 1.4 | s288c autofl DR=1.3;TORC1 bypass=3
NC(=O)COc1ccc(C(=O)/C=C2/C(=O)Nc3ccccc32)cc1 | 91 | 105 | 94 | 109 | 103 | . | . | . | . | . | 0.91
O=C(/C=C/c1ccccn1)c1cc(Br)ccc1O | 80 | 67 | 69 | 57 | 212* | . | . | . | . | . | 1.1
Clc1cccc2c3c([nH]c12)CCNC3 | 105 | 108 | 104 | 100 | 101 | . | . | . | . | . | .
Cc1cc(S(=O)(=O)ON2C(=O)c3ccccc3C2=O)ccc1F | 101 | 90 | 99 | 95 | 173* | . | . | . | . | . | 1.2
CCOc1ccc(S(=O)(=O)NCc2ccccn2)cc1NC(=O)c1ccccc1 | 101 | 111 | 99 | 106 | 103 | . | . | . | . | . | .
